This is a sample that favours compounds with a hit; in the whole collection about 1.3% have one here.
TCR activator: T cell receptor activation. Potency, µM (doses to about 9.22 µM), without a hit: at the top dose activation of IL-2 secretion, usual class: activators. 330,000 tested, under 10 active. primary human leukocytes, anti-CD3, IL-2 HTRF, 48 h; also: % of control where 0% means no effect
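Human primary leukocytes + a-CD3 beads + cpd, 48 hr; IL-2 in supernatant by HTRF (ex 320nm / em 665nm). No co-stimulatory signal supplied.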
IL-2 act: IL-2 activation | IL-2 activation reporter assay, cell-based qHTS; stimulated with anti-CD3/CD4/CD28 beads; in transgenic mouse T cells | activation, % (series mostly up to about 46 µM) | AID 652025 | 360,000 compounds, 0.065% hits; in the data active = activation above about 50%; inconclusive = mostly about 30% to 49%; also: 0% is about no effect
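Unstimulated transgenic mouse T cells; 60-min compound exposure; bead-based TCR/CD4/CD28 stimulation; 18 h culture, 37 degrees C; dual fluorescence (EGFP, DsRed) plate cytometry.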
BCR signal inh: blocks chronic active B-cell receptor signaling; ABC-DLBCL IkBa-CBG/CBR reporter, luminescence ratio, 4 h; Potency, µM (top dose mostly 46.1 µM), for the others: at the top dose activity change, negative = inhibition, hits mostly inhibitors; 340,000 compounds, 0.05% hits; active = well fitted inhibition curve with a large enough effect in the signal ratio, with a control signal flat, not every such curve was filed as active; inconclusive = small, poorly fitted or top-dose-only effect, or effect the other way, or a change in a side signal; the % refers to the signal ratio;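 also: potency is read from the fitted curve at half-maximal effect; plate controls were basal doxycycline-induced cells for no effect and cells given 10 µM MG132 for full effect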
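Doxycycline induced both beetle luciferases in TMD8 lymphoma cells; IKK-driven degradation limits the IkappaBalpha-fused green signal, while red luminescence normalises for cell number and nonspecific effects. Compounds tested up to 46 uM, 4 hrs.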
BRCA1 expr up: increases BRCA1 expression; Potency, µM (top dose mostly 46.1 µM), for inactives: at the top dose activation, hits mostly activators; 380,000 compounds, 1.1% hits; MCF7-BRCA1-FFLuc reporter, luminescence, 48 h; response scale: scaled: vehicle 0%, 10 µM genistein 100%; AID 624202; also: potency is read from the fitted curve at half-maximal effect; nearly all actives have a fitted effect of over 80% in size
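Cells: MCF7-BRCA1-FFLuc, 2000/well. Exposure: 48 h, 37 °C, 5% CO2. Read: luminescence, 15 min post-substrate. Controls: genistein 10 microM (maximal activation), DMSO (neutral).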
PTHR1 agonist: activates the human parathyroid hormone receptor PTHR1; Q03431; HEK293 GP2 PTHR1 cells, GloSensor cAMP luminescence, 1 h; Potency, µM (highest dose often 115 µM), inactives show at the highest dose activation, actives largely listed as activators; 410,000 compounds, 0.075% hits; also: potency is read from the fitted curve at half-maximal effect; nearly all actives have a fitted effect of over 55% in size
Target sequence (Q03431 whole entry, looked up): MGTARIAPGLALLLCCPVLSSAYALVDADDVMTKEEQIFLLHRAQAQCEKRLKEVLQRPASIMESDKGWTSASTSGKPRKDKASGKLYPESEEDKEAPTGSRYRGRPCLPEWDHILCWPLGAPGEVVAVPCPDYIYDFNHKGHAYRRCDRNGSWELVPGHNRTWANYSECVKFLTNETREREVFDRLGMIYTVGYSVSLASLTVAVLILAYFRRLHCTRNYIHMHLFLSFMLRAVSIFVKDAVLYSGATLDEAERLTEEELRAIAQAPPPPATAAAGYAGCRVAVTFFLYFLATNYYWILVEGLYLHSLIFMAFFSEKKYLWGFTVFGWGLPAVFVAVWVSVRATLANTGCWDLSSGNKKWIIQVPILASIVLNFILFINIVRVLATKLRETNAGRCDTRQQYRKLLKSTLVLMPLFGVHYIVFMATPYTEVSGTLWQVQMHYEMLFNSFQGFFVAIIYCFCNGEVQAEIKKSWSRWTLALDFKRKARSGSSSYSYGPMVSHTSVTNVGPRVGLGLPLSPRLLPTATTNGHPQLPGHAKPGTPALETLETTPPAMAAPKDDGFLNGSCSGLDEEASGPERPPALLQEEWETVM
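HEK-293-derived GP2 cells expressing PTHR1 and a GloSensor cAMP reporter, 3,000/well, plated overnight, given luciferin plus IBMX (each 0.5 mM as added) for 1 h at 37 °C, then compound for 1 h at 37 °C. Luminescence was read after 15 min at room temperature.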
Mito fusion act: inhibitors of mitochondrial division or activators of mitochondrial fusion | S. cerevisiae fusion-defective mutant growth rescue, CellTiterGlo 48 h | Potency, µM (top dose mostly 46.1 µM), without a hit: top-dose growth rescue (activation), actives largely listed as activators | 320,000 compounds, 0.23% hits | AID 485298; also: potency is read from the fitted curve at half-maximal effect; % of control where 0% means no effect; nearly all actives have a fitted effect of over 45% in size
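Read-out: ATP-based luminescence (CellTiterGlo, 10 min ambient) reporting growth of fusion-defective ts yeast after 48 hours at 37C on glycerol/ethanol YPEG medium in the presence of compound.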
* hit, by the source's call; i = inactive; ? = inconclusive; . = no result given; [ ] = dose if it differs, or a comment. Unless noted, calls follow the shape of the dose curve; as a rule, active = well fitted curve in the direction sought with a large enough effect; inconclusive = small, poorly fitted or top-dose-only effect, or another doubt; inactive = no such curve, though single readings can be large; an effect the other way counts as inactive or inconclusive.

SMILES | TCR activator | IL-2 act | BCR signal inh | BRCA1 expr up | PTHR1 agonist | Mito fusion act
N#C/C(=C\c1cccs1)C(=O)c1ccccc1Cl | -1% | -1 | ? | -17% | -33% | 0%
Cc1ccc(C(=O)N(Cc2nnc(-c3ccc(Cl)cc3)o2)C2CC2)o1 | 5% | 0 | -6% | 1% | -14% | 13%
CCOC(=O)Cn1c2ccc(OC)cc2c2nc3ccccc3nc21 | -5% | 51* | -1% | -1% | i | -4%
Cc1ccc(SCC(=O)c2ccc[nH]2)cc1 | 4% | 2 | 0% | 3.2µM* | -1% | -1%
CC1Cc2ccccc2C[N+]1(C)CC(=O)c1ccc(I)cc1 (stereo not drawn) | . | . | . | 0% | . | .
COCCn1c(C)cc(C(=O)COC(=O)c2ccccc2Br)c1C | -12% | -2 | -4% | -32% | -35% | -4%
O=C(CSCc1cccc(Br)c1)N=Nc1c(O)[nH]c2ccccc12 | . | 1 | 2% | 1% | -8%[57.5 µM] | -1%
COc1ccc(CCNC(=O)c2nn(C)c3c2CS(=O)(=O)c2ccccc2-3)c(OC)c1 | -8% | -3 | -21% | -12% | -38% | 12%
CC1CCCCN1C(=O)CSc1nnc(-c2cccc(Cl)c2)o1 (stereo not drawn) | . | . | . | . | -33% | .
COC1=C(OC)C(=O)C(CCCCCCCCCCO)=C(C)C1=O | . | . | ? | . | . | 1%
CCOc1ccc(C(=O)Nc2ccc3c(c2)OCCO3)cc1OC | 1% | 2 | -4% | 10µM* | i | 7%
CCC(C)(C)NC(=O)c1cc([N+](=O)[O-])ccc1N1CCOCC1 | -1%[46.1 µM] | 0 | 3% | -10% | -2% | -2%
CCN(C(=O)Cn1c(SCC(=O)Nc2ccc(OC)cc2)nc2ccccc21)c1cccc(C)c1 | . | . | . | . | i | .
Cc1ccc(OCc2nc(C#N)c(NCc3ccc4c(c3)OCO4)o2)cc1 | 4% | -1 | ? | -16% | -14%[57.5 µM] | 8.9µM*
N#Cc1c(NC(=O)CSc2ncn[nH]2)sc2c1CCCC2 | 4% | -4 | 23µM* | -92% | -31% | 1%
COc1ccc(OC)c(CC(=O)N2CCc3cc(OC)c(OC)cc3C2)c1 | 1% | 0 | -5% | -21% | -83% | 25%
COc1ccc2c(c1)c(/C=C/c1cc[n+](C)cc1)cn2C | 0% | 238* | ? | -54% | -3% | 11%
N#C/C(=C\c1ccc(OCc2ccccc2)cc1)C(=O)Nc1ccc(C(=O)O)cc1 | 2% | -4 | -4% | 11µM* | -10% | 0%
COc1cccc(CNC(=O)[C@@H]2CCCN2C(=O)[C@H]2CCCCN2)c1 | . | 0 | . | 4% | -11% | .
O=C(Oc1c(Cl)cc(Cl)c2cccnc12)c1cccc([N+](=O)[O-])c1 | 4%[46.1 µM] | -3 | 21µM* | -67% | -4% | 18%
C=CCC1(CC=C)CCCN1Cc1nc(COc2ccccc2)no1 | 1% | -1 | -3% | -27% | i | -9%
CCOC(=O)c1cnc(SC)nc1N | -2% | 0 | 1% | 18% | i | 2%
NC(=O)COC(=O)c1ccccc1OCC(=O)Nc1ccc(Br)cc1 | . | . | . | -6% | . | .
COc1ccc(NC(=S)N2CCN(C(=O)c3ccco3)CC2)cc1OC | 5% | -1 | 5% | -16% | -22% | 1%
Nc1nc(SCc2ccccc2)ns1 | -19% | 0 | ? | 11µM* | -10%[57.5 µM] | 3%
SMILES | TCR activator | IL-2 act | BCR signal inh | BRCA1 expr up | PTHR1 agonist | Mito fusion act
CCOc1ccc(NC(=S)NCCCn2ccnc2)cc1 | 2%[46.1 µM] | -2 | 5% | 0% | i | -6%
CCC(=O)N1c2ccc(S(=O)(=O)CCC(=O)N3CCN(c4cc(C)ccc4C)CC3)cc2CC1C (stereo not drawn) | . | . | . | 8% | -19% | .
CCOC(=O)c1oc2ccc(/C=N/O)c(Cl)c2c1C | 3% | -6 | ? | 7.1µM* | i | 28%
Cc1sc2ccccc2[n+]1C | . | . | . | -4% | . | .
COc1ccc(N(CC(=O)Nc2ccc(OC)cc2OC)S(=O)(=O)c2ccccc2)cc1 | . | 0 | ? | -69% | i | 14%
Cc1ccc(C(=O)Nc2ccc(C(F)(F)F)n(C)c2=O)cc1 | -8% | -1 | 10% | 15% | -1% | -2%
Cc1ccc(NC(=O)CN2C(=O)N/C(=C/c3ccc(C)s3)C2=O)cc1 | -7%[46.1 µM] | 53* | 15% | -6% | i | -2%
O=c1cc(N2CCCCC2)c2ccccc2o1 | 1% | 0 | ? | 6% | i | 9%
C(=N\Nc1nncc2ccccc12)/c1ccccc1 | 9% | 1 | ? | 26% | -17% | -1%
CCc1ccccc1NC(=S)N=Nc1c(O)n(C)c2ccc(S(=O)(=O)N3CCOCC3)cc12 | -2% | -2 | 18µM* | -32% | -21% | 11%
CN(C)/C=N/c1ncc(C(=O)c2ccccc2)s1 | -2% | -4 | ? | 5.6µM* | -15%[57.5 µM] | -2%
COc1ccc2cc(C#N)c(SCC(=O)N3CCCC3)nc2c1 | 1% | -4 | 2% | 11µM* | -6% | -1%
O=C(N/N=C/c1ccc2c(c1)OCO2)c1ccc2c(c1)OCCO2 | 1%[46.1 µM] | -3 | ? | 2% | -5% | -3%
O=C1c2cccc3c(O)ccc(c23)C(=O)N1Cc1ccccc1 | -10% | 1 | ? | -63% | -27% | 18µM*
O=C(NCCCN1CCOCC1)c1sc2ccccc2c1Cl | 6% | -2 | ? | 11µM* | i | 0%
O=C(CSc1nnc(-c2cccc(Cl)c2)o1)Nc1ccc2c(c1)OCCO2 | -4%[46.1 µM] | -2 | 3% | 7.9µM* | i | 2%
CCc1nc2c(sc3nc4c(cc32)COC(C)(C)C4)c(=O)n1CCN(CC)CC | -4% | -1 | 1% | 17% | i | 2%
O=C(CSc1nc2ccccc2o1)N1c2ccccc2Sc2ccccc21 | -2%[46.1 µM] | -1 | 11% | -57% | -3% | 13µM*
CCOC(=O)N1CCN(C(=O)CSCc2ccccc2)CC1 | 2%[46.1 µM] | 2 | 0% | 11µM* | i | -6%
OCC1OC(n2cnc3c(NC4CCCCC4)ncnc32)C(O)C1O (stereo not drawn) | 6% | -1 | 13µM* | 9% | -3% | 2%
COC(=O)c1ccc(COc2ccc(/C=N/N3CCN(C)CC3)cc2)cc1 | -4% | 1 | 7% | ? | i | -5%
CCCCN1C(=O)c2[nH]nc(-c3ccccc3O)c2C1c1ccc(OCc2ccccc2)cc1 (stereo not drawn) | . | . | . | . | 22µM* | .
O=C(Cn1cc(SCc2cccc(F)c2)c2ccccc21)N1CCOCC1 | . | . | . | . | -34% | .

Bioassay records as filed in PubChem BioAssay.
